# Data reported in PubChem BioAssay (Tox21).
# Unmarked numbers belong to inactive results. Records with an inconclusive call do not appear. Entries that show only a call come without a potency. The source made the active and inactive calls. Unless noted, the call rests on the fitted dose curve; in most records, active means well fitted curve in the direction sought with a large enough effect in the repeat runs; inconclusive means weak or mixed curves; inactive means no such curve, though single readings can be large; an effect the other way counts as inactive or inconclusive.
# Columns and labels:
# [1] = target: Thyrotropin receptor (Homo sapiens) (UniProt P16473); assay: qHTS assay to identify small molecule agonists of the thyroid stimulating hormone receptor (TSHR) signaling pathway (AID 1224843; calls by dose curve; further: nearly all actives have a fitted effect of over 45% in size)
# Outline: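 HEK293/TSHR, 800 cells/well; cpd 30 min RT; add cAMP-d2 + anti-cAMP-cryptate, 1 h RT; fluorescence read on plate reader. 15-pt titration, n=3.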
# [2] = qHTS assay to identify small molecule agonists of the hypoxia (HIF-1) signaling pathway - cell viability counter screen (AID 1224844; calls by dose curve; further: nearly all actives have a fitted effect of over 50% in size)
# Outline: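 CellTiter-Glo luminescence read-out, 30 min RT, taken in the same wells as the beta-lactamase HRE reporter assay; HRE-bla ME-180 cells, 0.5% dialyzed FBS, 17 hr compound treatment at 37C, 5% CO2.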
# [3] = qHTS assay to identify small molecule agonists of H2AX (AID 1224845; active means well fitted activation curve with a large enough effect in the signal ratio in the repeat runs, not every such curve was filed as active; the % refers to the signal ratio)
# Outline: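 Wild-type CHO-K1 cells, plated overnight, exposed 3hr at 37C to 15 concentrations (0.76% DMSO final). Lysed, then HTRF anti-pH2AX (S139) cryptate and anti-H2AX-d2 antibodies, 24 hr room temperature; 665/620 nm emission read.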
# [4] = qHTS assay to identify small molecule agonists of the hypoxia (HIF-1) signaling pathway (AID 1224846; active means well fitted activation curve with a large enough effect in the signal ratio in the repeat runs, not every such curve was filed as active; the % refers to the signal ratio)
# Outline: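 Beta-lactamase FRET read-out (CCF4-AM substrate) from ME-180 cells carrying an HRE-driven bla reporter, after 17 hrs compound exposure at 37C/5% CO2. Cells were seeded at 2,000 per well in 0.5% dialyzed FBS medium and preincubated 5 hrs.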
# [5] = qHTS RealTime-Glo MT Cell Viability Assay in HepG2 cells - 24 hour (AID 1224867); further: nearly all actives have a fitted effect of over 50% in size
# Outline: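 Viability was tracked continuously by NanoLuc luminescence from prosubstrate reduced by living HepG2 cells, at successive time points over 40 h of compound exposure. Cells with reagent were preincubated 5 h at 37 °C before compound addition.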
# [6] = A CellTox Green Cytotoxicity Assay to monitor cytotoxicity in HEK293 cells - 0 hour (AID 1224869); further: nearly all actives have a fitted effect of over 50% in size
# Outline: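 Read-out: fluorescence of a cell-impermeant cyanine dye staining DNA of dead cells, proportional to cytotoxicity. HEK293, 600 cells/well with reagent, compound (23 nL DMSO) added after 5 h; reads at 0, 8, 16, 24, 32, 40 h.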
# [7] = qHTS assay to identify small molecule agonists of H2AX - cell viability counter screen (AID 1224847; calls by dose curve; further: top concentration of the series differs between compounds; nearly all actives have a fitted effect of over 30% in size)
# Outline: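 Cytotoxicity counter screen in wild-type CHO-K1 cells: a 3 hr compound treatment at 37C across 15 concentrations, followed by CellTiter-Glo luminescence to gauge viable cells.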
# [8] = qHTS RealTime-Glo MT Cell Viability Assay in HEK293 cells - 32 hour (AID 1224868); further: nearly all actives have a fitted effect of over 50% in size; further: potency means the concentration at half of the fitted maximal effect
# Outline: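 Viability tracked continuously by luminescence as live cells reduce a prosubstrate for NanoLuc; HEK293 cells preincubated 5 h, compound-treated at 37 C, and read at 0, 8, 16, 24, 32 and 40 h.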
# [9] = qHTS assay to identify small molecule antagonists of the estrogen related receptor (ERR) signaling pathway from Tox21 library (AID 1224848); further: nearly all actives have a fitted effect of over 50% in size; further: potency means the concentration at half of the fitted maximal effect
# Outline: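 Compounds dissolved in DMSO are pin-transferred onto ERR reporter cells (2,000 per well) that have settled for 6 h at 37 C. Plates then incubate 18 h at 37 C before ONE-Glo luciferase reagent and a luminescence read 30 min later.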
# [10] = qHTS assay to identify small molecule agonists of the estrogen related receptor (ERR) signaling pathway from Tox21 library (AID 1224849; calls by dose curve; further: nearly all actives have a fitted effect of over 15% in size); settings: ERR reporter cell line, ONE-Glo luciferase, 18 h; at 92.4 µM (top of the series) unless noted
# Outline: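 Luminescence readout (ONE-Glo, 30 min RT) after 18 h compound exposure at 37 C of NTP-supplied ERR reporter cells; cells were plated 6 h before compound addition by pin tool.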
# Chain of Thyrotropin receptor (Homo sapiens) (P16473 whole entry, looked up): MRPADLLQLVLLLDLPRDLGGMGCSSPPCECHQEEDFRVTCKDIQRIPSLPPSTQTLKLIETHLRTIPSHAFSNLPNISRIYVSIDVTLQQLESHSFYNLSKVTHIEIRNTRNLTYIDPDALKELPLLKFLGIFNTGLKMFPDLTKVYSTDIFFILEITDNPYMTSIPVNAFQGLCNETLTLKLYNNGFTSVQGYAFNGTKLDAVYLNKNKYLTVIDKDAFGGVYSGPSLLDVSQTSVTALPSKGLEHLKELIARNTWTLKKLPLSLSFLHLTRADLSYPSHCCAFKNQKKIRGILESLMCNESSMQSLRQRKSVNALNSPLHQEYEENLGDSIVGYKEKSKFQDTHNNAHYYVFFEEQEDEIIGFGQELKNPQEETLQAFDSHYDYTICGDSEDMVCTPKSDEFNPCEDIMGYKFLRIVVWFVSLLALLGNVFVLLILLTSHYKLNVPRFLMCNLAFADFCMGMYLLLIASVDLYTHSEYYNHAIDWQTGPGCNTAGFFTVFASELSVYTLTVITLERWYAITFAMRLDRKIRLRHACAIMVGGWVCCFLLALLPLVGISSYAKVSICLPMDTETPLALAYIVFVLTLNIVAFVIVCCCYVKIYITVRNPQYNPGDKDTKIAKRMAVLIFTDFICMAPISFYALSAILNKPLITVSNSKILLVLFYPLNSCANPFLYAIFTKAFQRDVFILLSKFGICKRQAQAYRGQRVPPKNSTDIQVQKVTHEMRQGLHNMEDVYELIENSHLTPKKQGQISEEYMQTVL
structure (smiles),measurement,setting,value
COc1ccc(N=[N+]([O-])c2ccc(OC)cc2)cc1,outcome,[1],inactive
same,Potency,[2],inactive
same,outcome,[3],inactive
same,outcome,[4],inactive
same,outcome,[5],inactive
same,Potency,[6],inactive
CC(=O)CCc1ccc(O)cc1,outcome,[1],inactive
same,Potency,[2],inactive
same,outcome,[3],inactive
same,outcome,[4],inactive
same,outcome,[5],inactive
same,Potency,[6],inactive
O=C1OC(=O)c2cc([N+](=O)[O-])ccc21,outcome,[1],inactive
same,Potency,[2],inactive
same,outcome,[3],inactive
same,outcome,[4],inactive
same,Potency,[7],inactive
same,outcome,[5],inactive
same,Potency,[6],inactive
COc1cccc(OC)c1,outcome,[1],inactive
same,Potency,[2],inactive
same,outcome,[3],inactive
same,outcome,[4],inactive
same,outcome,[5],inactive
same,Potency,[8],inactive
same,Potency,[6],inactive
C[C@H]1O[C@@H](n2cc(F)c(=O)[nH]c2=O)[C@H](O)[C@@H]1O,outcome,[1],inactive
same,Potency,[2],inactive
same,outcome,[3],inactive
same,Potency,[7],inactive
same,Potency,[9],inactive
same,"activity change, positive = activation",[10],2.35% [at 42.5 µM]
same,outcome,[5],inactive
same,Potency,[6],inactive
CC(C)CCCCCCN,outcome,[1],inactive
same,Potency,[2],inactive
same,outcome,[3],inactive
same,outcome,[4],inactive
same,outcome,[5],inactive
same,Potency,[8],inactive
same,Potency,[6],inactive
CCCOCC(C)OCC(C)O (stereo not drawn),outcome,[1],inactive
same,Potency,[2],inactive
same,outcome,[3],inactive
same,outcome,[4],inactive
same,Potency,[9],inactive
same,"activity change, positive = activation",[10],1.4%
same,outcome,[5],inactive
same,Potency,[8],inactive
same,Potency,[6],inactive
CCC(C(=O)NC(N)=O)c1ccccc1 (stereo not drawn),outcome,[1],inactive
same,Potency,[2],inactive
same,outcome,[3],inactive
same,outcome,[4],inactive
same,Potency,[9],inactive
same,"activity change, positive = activation",[10],-3.04%
same,outcome,[5],inactive
same,Potency,[8],inactive
same,Potency,[6],inactive
CCN1CCN(c2cc3c(cc2F)c(=O)c(C(=O)O)cn3C2CC2)CC1,outcome,[1],inactive
same,Potency,[2],inactive
same,outcome,[3],inactive
same,Potency,[7],inactive
same,outcome,[5],inactive
same,Potency,[8],inactive
same,Potency,[6],inactive
CCN(CC)S(=O)(=O)c1ccc(C(=O)O)cc1,outcome,[1],inactive
same,Potency,[2],inactive
same,outcome,[3],inactive
same,outcome,[4],inactive
same,Potency,[7],inactive
same,outcome,[5],inactive
same,Potency,[6],inactive
CO[Si](CCCNCCC[Si](OC)(OC)OC)(OC)OC,outcome,[1],inactive
same,Potency,[2],inactive
same,outcome,[3],inactive
same,outcome,[4],inactive
same,Potency,[7],inactive
same,outcome,[5],inactive
same,Potency,[6],inactive
FC(F)(F)C(F)(F)C(F)(F)C(F)(F)C(F)(F)C(F)(F)C(F)(F)C(F)(F)C(F)(F)C(F)(F)F,activation,[1],1.03% [at 8.39 µM]
same,"activity change, negative = cytotoxicity",[2],-0.544% [at 6.97 µM]
same,activation (H2AX phosphorylation),[3],-0.945% [at 14 µM]
same,activation,[4],-1.11% [at 7.01 µM]
same,"activity change, negative = cytotoxicity",[7],0.329% [at 14 µM]
same,"activity change, negative = cytotoxicity",[5],-0.167% [at 6.97 µM]
same,cytotoxicity,[6],-6.11% [at 6.97 µM]
c1ccc2cnncc2c1,outcome,[1],inactive
same,Potency,[2],inactive
same,outcome,[3],inactive
same,outcome,[4],inactive
same,Potency,[9],inactive
same,"activity change, positive = activation",[10],-2.66%
same,outcome,[5],inactive
same,Potency,[6],inactive
CC(C)c1cccc(O)c1,outcome,[1],inactive
same,Potency,[2],inactive
same,outcome,[3],inactive
same,outcome,[4],inactive
same,Potency,[9],inactive
same,"activity change, positive = activation",[10],1.69%
same,outcome,[5],inactive
same,Potency,[8],inactive
same,Potency,[6],inactive
CCCCCCCCCCC1CO1 (stereo not drawn),outcome,[1],inactive
same,Potency,[2],inactive
same,outcome,[3],inactive
same,outcome,[4],inactive
same,outcome,[5],inactive
same,Potency,[6],inactive
c1cc(CN2CCCCC2)cc(OCCCNc2nc3ccccc3s2)c1,outcome,[1],inactive
same,Potency,[2],inactive
same,outcome,[3],inactive
same,outcome,[4],inactive
same,Potency,[9],23.7 µM (active)
same,"activity change, positive = activation",[10],-31.8% [at 42.5 µM]
same,Potency,[8],9.52 µM (active)
same,Potency,[6],inactive
CC/C=C\C#N,outcome,[1],inactive
same,Potency,[2],inactive
same,outcome,[3],inactive
same,outcome,[4],inactive
same,Potency,[7],inactive
same,outcome,[5],inactive
same,Potency,[6],inactive
O=[N+]([O-])c1ccc(CCO)cc1,outcome,[1],inactive
same,Potency,[2],inactive
same,outcome,[3],inactive
same,outcome,[4],inactive
same,Potency,[7],inactive
same,outcome,[5],inactive
same,Potency,[6],inactive
OCc1ccccn1,outcome,[1],inactive
same,Potency,[2],inactive
same,outcome,[3],inactive
same,outcome,[4],inactive
same,Potency,[9],inactive
same,"activity change, positive = activation",[10],4.19% [at 42.5 µM]
same,outcome,[5],inactive
same,Potency,[8],inactive
same,Potency,[6],inactive
N[C@@H](CS)C(=O)O,outcome,[1],inactive
same,Potency,[2],inactive
same,outcome,[3],inactive
same,outcome,[4],inactive
same,outcome,[5],inactive
same,Potency,[8],inactive
same,Potency,[6],inactive
N#CCN(CC#N)CCN(CC#N)CC#N,outcome,[1],inactive
same,Potency,[2],inactive
same,outcome,[3],inactive
same,outcome,[4],inactive
same,outcome,[5],inactive
same,Potency,[8],inactive
same,Potency,[6],inactive
COc1cc(CCC(C)=O)ccc1O,outcome,[1],inactive
same,Potency,[2],inactive
same,outcome,[3],inactive
same,outcome,[4],inactive
same,Potency,[9],inactive
same,"activity change, positive = activation",[10],3.47%
same,outcome,[5],inactive
same,Potency,[8],inactive
same,Potency,[6],inactive
Cc1ncc(CSSCc2cnc(C)c(O)c2CO)c(CO)c1O,outcome,[1],inactive
same,Potency,[2],inactive
same,outcome,[3],inactive
same,outcome,[4],inactive
same,Potency,[9],inactive
same,"activity change, positive = activation",[10],0.477% [at 42.5 µM]
same,outcome,[5],inactive
same,Potency,[8],inactive
same,Potency,[6],inactive
C=CCSCC1Nc2cc(Cl)c(S(N)(=O)=O)cc2S(=O)(=O)N1 (stereo not drawn),outcome,[1],inactive
same,Potency,[2],inactive
same,outcome,[3],inactive
same,outcome,[4],inactive
same,outcome,[5],inactive
same,Potency,[8],inactive
same,Potency,[6],inactive
COC(C(=O)O)c1ccccc1 (stereo not drawn),outcome,[1],inactive
same,Potency,[2],inactive
same,outcome,[3],inactive
same,outcome,[4],inactive
same,Potency,[7],inactive
same,outcome,[5],inactive
same,Potency,[6],inactive
CCOC(=O)[C@H](CCc1ccccc1)N[C@@H](C)C(=O)N1CCC[C@H]1C(=O)O,outcome,[1],inactive
same,Potency,[2],inactive
same,outcome,[3],inactive
same,Potency,[7],inactive
same,Potency,[9],inactive
same,"activity change, positive = activation",[10],3.79% [at 42.5 µM]
same,outcome,[5],inactive
same,Potency,[8],inactive
same,Potency,[6],inactive
COc1cccc(Br)c1,outcome,[1],inactive
same,Potency,[2],inactive
same,outcome,[3],inactive
same,outcome,[4],inactive
same,Potency,[9],inactive
same,"activity change, positive = activation",[10],0.21%
same,outcome,[5],inactive
same,Potency,[8],inactive
same,Potency,[6],inactive
CO[Si](OC)(OC)OC,outcome,[1],inactive
same,Potency,[2],inactive
same,outcome,[3],inactive
same,outcome,[4],inactive
same,Potency,[7],inactive
same,outcome,[5],inactive
same,Potency,[6],inactive
C=CC(=O)OCCCCCC,outcome,[1],inactive
same,Potency,[2],inactive
same,outcome,[3],inactive
same,outcome,[4],inactive
same,outcome,[5],inactive
same,Potency,[6],inactive
